Experimental data published in the supplement of paper PMC3545927.
This is one part of the list. No count for the full screen is at hand.

Target: furin, P09958
Experiment: furin cleavage Z-score vs untreated control; higher = more cleavage, active = 3.5 or more, inactive = 1 or less, 8 variable residues between constant flanks
Method in brief: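 Furin cleavage was scored on 8-mer peptides joined to a cDNA oligonucleotide and bound to magnetic beads at the N-terminus. Digestion with purified furin (1:10 enzyme:substrate, 0.01 ml, 50 mM HEPES pH 7.5, CaCl2, NaCl) lasted 7.5, 15 or 30 min. Freed DNA was tagged with adapters by PCR, sequenced and counted; the cleavage Z-score is the lowess-adjusted log count versus furin-free reactions, scaled by median absolute deviation.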

Sequence of furin, P09958 (P09958 whole entry): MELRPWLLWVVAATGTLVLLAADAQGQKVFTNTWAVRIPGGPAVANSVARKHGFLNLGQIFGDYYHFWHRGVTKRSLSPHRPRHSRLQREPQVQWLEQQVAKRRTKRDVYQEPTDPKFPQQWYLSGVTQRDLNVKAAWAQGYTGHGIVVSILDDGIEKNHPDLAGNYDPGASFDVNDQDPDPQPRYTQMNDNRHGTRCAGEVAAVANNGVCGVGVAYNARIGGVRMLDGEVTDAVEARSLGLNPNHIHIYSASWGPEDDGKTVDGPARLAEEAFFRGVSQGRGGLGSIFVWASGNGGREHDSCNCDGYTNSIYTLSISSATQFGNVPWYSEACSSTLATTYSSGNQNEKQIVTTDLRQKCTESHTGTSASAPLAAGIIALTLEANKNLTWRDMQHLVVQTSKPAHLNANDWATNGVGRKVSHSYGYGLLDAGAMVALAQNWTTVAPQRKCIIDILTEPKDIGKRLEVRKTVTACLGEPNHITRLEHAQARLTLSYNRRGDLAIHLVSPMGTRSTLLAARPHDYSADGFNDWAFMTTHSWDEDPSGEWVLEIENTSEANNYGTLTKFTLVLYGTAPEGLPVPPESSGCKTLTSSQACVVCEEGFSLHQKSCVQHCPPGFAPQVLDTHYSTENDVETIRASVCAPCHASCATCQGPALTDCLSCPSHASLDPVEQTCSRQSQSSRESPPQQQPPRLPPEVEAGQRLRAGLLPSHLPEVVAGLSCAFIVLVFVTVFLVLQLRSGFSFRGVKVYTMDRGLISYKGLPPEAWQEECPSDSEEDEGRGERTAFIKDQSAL

CAENLPYLVAAGNASASA [HC951]
furin cleavage Z-score (7.5 min): 0.645 (inactive)
furin cleavage Z-score (15 min): -0.626 (inactive)
furin cleavage Z-score (30 min): -0.719 (inactive)

CARKNRSRIPAGNASASA [FS-1732]
furin cleavage Z-score (7.5 min): 0.169 (inactive)
furin cleavage Z-score (15 min): -0.807 (inactive)
furin cleavage Z-score (30 min): 1.17

CARKRRMQEEAGNASASA [FS-2349]
furin cleavage Z-score (7.5 min): 1.31
furin cleavage Z-score (15 min): 4.08 (active)
furin cleavage Z-score (30 min): 2.78

CARKRRHHKEAGNASASA [FS-2699]
furin cleavage Z-score (7.5 min): 2.57
furin cleavage Z-score (15 min): 3.84 (active)
furin cleavage Z-score (30 min): 4.3 (active)

CARKRRAAIPAGNASASA [FS-2970]
furin cleavage Z-score (7.5 min): 8.75 (active)
furin cleavage Z-score (15 min): 10.1 (active)
furin cleavage Z-score (30 min): 9.65 (active)

CARKRRGYSEAGNASASA [FS-2566]
furin cleavage Z-score (7.5 min): 2.94
furin cleavage Z-score (15 min): 5.38 (active)
furin cleavage Z-score (30 min): 4.72 (active)

CARKRKKKEEAGNASASA [FS-2697]
furin cleavage Z-score (7.5 min): 0.247 (inactive)
furin cleavage Z-score (15 min): -0.542 (inactive)
furin cleavage Z-score (30 min): 0.0983 (inactive)

CAITTGSPITAGNASASA [HC803]
furin cleavage Z-score (7.5 min): -2.76 (inactive)
furin cleavage Z-score (15 min): 0.166 (inactive)
furin cleavage Z-score (30 min): -2.04 (inactive)

CAHGVRVLEDAGNASASA [HC237]
furin cleavage Z-score (7.5 min): -1.85 (inactive)
furin cleavage Z-score (15 min): 0.0719 (inactive)
furin cleavage Z-score (30 min): -1.67 (inactive)

CATLPCSGSWAGNASASA [HC1845]
furin cleavage Z-score (7.5 min): -0.596 (inactive)
furin cleavage Z-score (15 min): -0.261 (inactive)
furin cleavage Z-score (30 min): -1.28 (inactive)

CAAFASRGNHAGNASASA [HC1121]
furin cleavage Z-score (7.5 min): -0.112 (inactive)
furin cleavage Z-score (15 min): -1.64 (inactive)
furin cleavage Z-score (30 min): -2.06 (inactive)

CARKRRHAKPAGNASASA [FS-1906]
furin cleavage Z-score (7.5 min): 10.5 (active)
furin cleavage Z-score (15 min): 11.1 (active)
furin cleavage Z-score (30 min): 8.48 (active)

CARGNHVSPTAGNASASA [HC1123]
furin cleavage Z-score (7.5 min): 1.1
furin cleavage Z-score (15 min): 1.54
furin cleavage Z-score (30 min): 0.545 (inactive)

CAEVPCHRPKAGNASASA [HC2414]
furin cleavage Z-score (7.5 min): -1.63 (inactive)
furin cleavage Z-score (15 min): 0.536 (inactive)
furin cleavage Z-score (30 min): -0.415 (inactive)

CAVVCCSMQYAGNASASA [HC2082]
furin cleavage Z-score (7.5 min): 1.92
furin cleavage Z-score (15 min): 0.703 (inactive)
furin cleavage Z-score (30 min): 0.648 (inactive)

CAGGAYDIIIAGNASASA [HC814]
furin cleavage Z-score (7.5 min): -2.09 (inactive)
furin cleavage Z-score (15 min): -0.697 (inactive)
furin cleavage Z-score (30 min): -1.96 (inactive)

CAGAQRRRRAAGNASASA [FS-1524]
furin cleavage Z-score (7.5 min): 6.18 (active)
furin cleavage Z-score (15 min): 4.18 (active)
furin cleavage Z-score (30 min): 4.18 (active)

CAGAGAGAGAAGNASASA [NE4]
furin cleavage Z-score (7.5 min): -0.934 (inactive)
furin cleavage Z-score (15 min): -0.739 (inactive)
furin cleavage Z-score (30 min): -0.847 (inactive)

CAGERRRRRAAGNASASA [FS-996]
furin cleavage Z-score (7.5 min): 8.97 (active)
furin cleavage Z-score (15 min): 8.15 (active)
furin cleavage Z-score (30 min): 6.93 (active)

CAHHQRRRRAAGNASASA [FS-907]
furin cleavage Z-score (7.5 min): 7.96 (active)
furin cleavage Z-score (15 min): 6.66 (active)
furin cleavage Z-score (30 min): 6.29 (active)

CAGERGFFYTAGNASASA [EK5]
furin cleavage Z-score (7.5 min): -1.92 (inactive)
furin cleavage Z-score (15 min): -1.21 (inactive)
furin cleavage Z-score (30 min): -0.932 (inactive)

CAPAPPRRRAAGNASASA [FS-1041]
furin cleavage Z-score (7.5 min): -0.128 (inactive)
furin cleavage Z-score (15 min): 0.595 (inactive)
furin cleavage Z-score (30 min): -0.381 (inactive)

CAQEMEECSQAGNASASA [HC1802]
furin cleavage Z-score (7.5 min): -0.772 (inactive)
furin cleavage Z-score (15 min): 0.513 (inactive)
furin cleavage Z-score (30 min): -1.67 (inactive)

CAVVCCSMGYAGNASASA [HC2076]
furin cleavage Z-score (7.5 min): -1.88 (inactive)
furin cleavage Z-score (15 min): -0.775 (inactive)
furin cleavage Z-score (30 min): -0.0504 (inactive)

CAVVECSMSYAGNASASA [HC2032]
furin cleavage Z-score (7.5 min): -0.21 (inactive)
furin cleavage Z-score (15 min): -0.185 (inactive)
furin cleavage Z-score (30 min): 0.282 (inactive)

CAYYRGLDVSAGNASASA [HC869]
furin cleavage Z-score (7.5 min): 0.136 (inactive)
furin cleavage Z-score (15 min): -0.206 (inactive)
furin cleavage Z-score (30 min): -0.42 (inactive)

CARLFRGLDSAGNASASA [FS-2430]
furin cleavage Z-score (7.5 min): -0.523 (inactive)
furin cleavage Z-score (15 min): -0.794 (inactive)
furin cleavage Z-score (30 min): 0.531 (inactive)

CAVRVQGLLRAGNASASA [HC617]
furin cleavage Z-score (7.5 min): -0.956 (inactive)
furin cleavage Z-score (15 min): -0.879 (inactive)
furin cleavage Z-score (30 min): -0.866 (inactive)

CATLSTALAEAGNASASA [HC1330]
furin cleavage Z-score (7.5 min): -0.432 (inactive)
furin cleavage Z-score (15 min): -1.49 (inactive)
furin cleavage Z-score (30 min): -1.25 (inactive)

CARLSRGTRPAGNASASA [FS-1748]
furin cleavage Z-score (7.5 min): 1.1
furin cleavage Z-score (15 min): 0.607 (inactive)
furin cleavage Z-score (30 min): 1.39

CAVRFRGKREAGNASASA [FS-514]
furin cleavage Z-score (7.5 min): 11.2 (active)
furin cleavage Z-score (15 min): 9.46 (active)
furin cleavage Z-score (30 min): 7.95 (active)

CAALSRGKREAGNASASA [FS-1584]
furin cleavage Z-score (7.5 min): 11.2 (active)
furin cleavage Z-score (15 min): 11.6 (active)
furin cleavage Z-score (30 min): 8.56 (active)
